Results on eight compounds are retold here after PubChem BioAssay (Tox21).

Values without a mark were called inactive. Records with an inconclusive call do not appear. Calls of active or inactive are those of the source. Unless noted, calls follow the shape of the dose curve; as a rule, active = well fitted curve in the direction sought with a large enough effect in the repeat runs; inconclusive = weak or mixed curves; inactive = no such curve, though single readings can be large; an effect the other way counts as inactive or inconclusive.

The target of assay [1] is Luciferin 4-monooxygenase (Photinus pyralis) (UniProt P08659). The assay is described as follows: qHTS assay to identify small molecule inhibitors of firefly luciferase (AID 1224835). Also: nearly all actives have a fitted effect of over 25% in size. Also: potency is read from the fitted curve at half-maximal effect. In a few lines: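 Quantitative HTS format; KM concentrations of both substrates. Purified P. pyralis FLuc activity quantified from luminescence images.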
A general note: qHTS replaces the single test concentration by a dilution series.

Assay [2] is described as follows: qHTS assay to identify small molecule antagonists of the constitutive androstane receptor (CAR) signaling pathway - cell viability counter screen (AID 1224837). Also: nearly all actives have a fitted effect of over 45% in size. Also: potency is read from the fitted curve at half-maximal effect. In a few lines: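 HepG2-CYP2B6-hCAR cells, 2500/well, 4 hr pre-incubation; compound titration, 15 conc.; CITCO 50 nM final; 23 hr, 37 C/5% CO2; CellTiter-Fluor, fluorescence intensity.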
Assay [3] has as its target Nuclear receptor subfamily 1 group I member 3 (Homo sapiens) (UniProt Q14994). Kind of assay: qHTS assay to identify small molecule antagonists of the constitutive androstane receptor (CAR) signaling pathway (AID 1224838).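 Also: HepG2 cells stably expressing hCAR with CYP2B6 luciferase reporter stimulated by CITCO; nearly all actives have a fitted effect of over 40% in size.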 The method in brief:
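HepG2-CYP2B6-hCAR cells; 4 h pre-incubation; cpd (15 conc) + CITCO 50 nM final; 24 h, 37 C/5% CO2; ONE-Glo, luminescence.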

Assay [4] has the same target. Kind of assay: qHTS assay to identify small molecule agonists of the constitutive androstane receptor (CAR) signaling pathway (AID 1224839).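 Also: HepG2 cells stably carrying human CAR and a CYP2B6 luciferase reporter; nearly all actives have a fitted effect of over 15% in size.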 In a few lines: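 Readout: firefly luciferase luminescence via ONE-Glo. System: HepG2 double-stable for hCAR and CYP2B6-2.2kb. Conditions: 15-point compound titration, PK11195 at 0.75 uM final, 24 h incubation.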
The nature of assay [5]: qHTS assay to identify small molecule antagonists of the estrogen related receptor signaling pathway with the pleiotropic PPARgamma coactivator (PGC) from Tox21 10K library - cell viability counter screen (AID 1224840; active = well fitted cell-killing curve with a large enough effect in the repeat runs, not every such curve was filed as active; also: nearly all actives have a fitted effect of over 40% in size; also: potency is read from the fitted curve at half-maximal effect). In a few lines:
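PGC/ERR cells, 2,000/well; 6 h pre-incubation 37 C/5% CO2; cpd in DMSO via pin tool; 17.5 h 37 C; CellTiter-Fluor, 30 min; fluorescence.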

Assay [6] in a line: qHTS assay to identify small molecule agonists of the hypoxia (HIF-1) signaling pathway - cell viability counter screen (AID 1224844; calls by dose curve; also: nearly all actives have a fitted effect of over 50% in size; also: potency is read from the fitted curve at half-maximal effect). The method in brief: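 ME-180 HRE-bla cells, 2,000/well, 0.5% dialyzed FBS; 5 hr settle, 17 hr compound at 37C/5% CO2; CCF4-AM reporter read first, then CellTiter-Glo luminescence after 30 min RT.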
Assay [7] is described as follows: qHTS assay to identify small molecule agonists of the hypoxia (HIF-1) signaling pathway (AID 1224846; active = well fitted activation curve with a large enough effect in the signal ratio in the repeat runs, not every such curve was filed as active; the % refers to the signal ratio). The method in brief: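 Cell line: CellSensor HRE-bla ME-180; 2,000 cells/well; 0.5% dialyzed FBS; 5 h preincubation; DMSO compound pin transfer; 17 h, 37C, 5% CO2; CCF4-AM added; bla FRET signal scored for activation.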
Assay [8] can be described thus: A CellTox Green Cytotoxicity Assay to monitor cytotoxicity in HEK293 cells - 0 hour (AID 1224869). Also: nearly all actives have a fitted effect of over 50% in size. Also: potency is read from the fitted curve at half-maximal effect. The method in brief:
(§1)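 Nonlytic real-time cytotoxicity: HEK293 + CellTox Green reagent plated, 5 h preincubation, pintool compound addition (23 nL in DMSO), 37 C for 40 h, fluorescence measured at successive time points.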

Assay [9] can be described thus: A CellTox Green Cytotoxicity Assay to monitor cytotoxicity in HEK293 cells - 40 hour (AID 1224871). Also: nearly all actives have a fitted effect of over 45% in size. Also: potency is read from the fitted curve at half-maximal effect. The method in brief: as §1
The nature of assay [10]: qHTS assay to identify small molecule antagonists of the estrogen related receptor signaling pathway with the pleiotropic PPARgamma coactivator (PGC) from Tox21 10K library (AID 1224841; call rule not given here; also: actives are mostly falling curves and most rising ones were filed inactive; nearly all actives have a fitted effect of over 50% in size; also: potency is read from the fitted curve at half-maximal effect). The method in brief:
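PGC/ERR cell line, 2,000 cells/well; 6 h pre-incubation 37 C/5% CO2; compounds (DMSO) pinned in; 18 h, 37 C; One-Glo, 30 min RT; luminescence.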

A short description of assay [11]: qHTS assay to identify small molecule agonists of the estrogen related receptor signaling pathway with the pleiotropic PPARgamma coactivator (PGC) from Tox21 10K library (AID 1224842). Also: nearly all actives have a fitted effect of over 15% in size. In a few lines:
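PGC/ERR reporter cells (NTP line) were seeded 2,000 per well, rested 6 h at 37 C/5% CO2, then pin-dosed with compounds in DMSO for 18 h at 37 C; luciferase read by One-Glo luminescence after 30 min at room temperature.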

The target in assay [12] is Thyrotropin receptor (Homo sapiens) (UniProt P16473). Kind of assay: qHTS assay to identify small molecule agonists of the thyroid stimulating hormone receptor (TSHR) signaling pathway (AID 1224843; calls by dose curve; also: nearly all actives have a fitted effect of over 45% in size). The method in brief: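 Cell line HEK293 with TSHR; density 800/well. Exposure 30 min RT. Readout HTRF cAMP (cAMP-d2/anti-cAMP-cryptate), 1 h RT before reading.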
The nature of assay [13]: qHTS assay to identify small molecule agonists of H2AX (AID 1224845; active = well fitted activation curve with a large enough effect in the signal ratio in the repeat runs, not every such curve was filed as active; the % refers to the signal ratio). The method in brief:
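Wild-type CHO-K1 cells plated overnight, then exposed 3 hr at 37C to compounds at 15 concentrations (0.76% DMSO). Lysed, then HTRF anti-pH2AX(S139)-cryptate/anti-H2AX-d2 detection after 24 hr at room temperature; emissions 665 and 620 nm.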

A short description of assay [14]: qHTS assay to identify small molecule agonists of the estrogen related receptor (ERR) signaling pathway from Tox21 library (AID 1224849; calls by dose curve; also: nearly all actives have a fitted effect of over 15% in size). To be noted: ERR reporter cell line, ONE-Glo luciferase, 18 h. In a few lines:
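ERR cells, 6 h pre-incubation 37 C/5% CO2; cpd in DMSO pinned; 18 h 37 C; ONE-Glo added, 30 min RT; luminescence read. Agonist mode, qHTS.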

Assay [15] can be described thus: qHTS RealTime-Glo MT Cell Viability Assay in HEK293 cells - 32 hour (AID 1224868). Also: top concentration of the series differs between compounds; nearly all actives have a fitted effect of over 50% in size. The method in brief:
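Tox21 10K qHTS, HEK293, 600 cells/well, RealTime-Glo reagent co-dispensed with cells; 5 h preincubation, compound by pintool, 37 C, luminescence at 0–40 h.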

The nature of assay [16]: qHTS RealTime-Glo MT Cell Viability Assay in HepG2 cells - 40 hour (AID 1224870). Also: nearly all actives have a fitted effect of over 50% in size. In a few lines: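 HepG2 cells mixed with RealTime-Glo MT reagents (NanoLuc plus cell-permeant prosubstrate) were seeded at 600 cells/well, incubated 5 h at 37 C/5% CO2, then pinned with compounds in DMSO; nonlytic luminescence tracked viability during 40 h treatment.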
Assay [17] can be described thus: qHTS assay to identify small molecule agonists of H2AX - cell viability counter screen (AID 1224847; calls by dose curve; also: top concentration of the series differs between compounds; nearly all actives have a fitted effect of over 30% in size). The method in brief: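 For this counter screen, overnight-attached CHO-K1 cells received test compounds (15 concentrations, 0.76% DMSO final); 3 hr later at 37C, CellTiter-Glo reagent was added and luminescence recorded after 30 min at room temperature.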
A short description of assay [18]: qHTS assay to identify small molecule antagonists of the estrogen related receptor (ERR) signaling pathway from Tox21 library (AID 1224848). Also: nearly all actives have a fitted effect of over 50% in size. In a few lines:
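Screening used an ERR reporter line supplied by NTP, exposed for 18 h at 37 C to library compounds delivered in DMSO. Signal was luciferase luminescence developed with ONE-Glo at room temperature for 30 min.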

The nature of assay [19]: qHTS RealTime-Glo MT Cell Viability Assay in HepG2 cells - 24 hour (AID 1224867). Also: nearly all actives have a fitted effect of over 50% in size. The method in brief: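 Cells + NanoLuc/prosubstrate dispensed (600 cells/well) → 5 h at 37 C/5% CO2 → compounds in DMSO transferred → 40 h incubation at 37 C, luminescence read at 0, 8, 16, 24, 32, 40 h.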
% is scaled to controls: 0 for no effect and ±100 for the full control effect.

Luciferin 4-monooxygenase (Photinus pyralis), sequence (P08659 whole entry, looked up): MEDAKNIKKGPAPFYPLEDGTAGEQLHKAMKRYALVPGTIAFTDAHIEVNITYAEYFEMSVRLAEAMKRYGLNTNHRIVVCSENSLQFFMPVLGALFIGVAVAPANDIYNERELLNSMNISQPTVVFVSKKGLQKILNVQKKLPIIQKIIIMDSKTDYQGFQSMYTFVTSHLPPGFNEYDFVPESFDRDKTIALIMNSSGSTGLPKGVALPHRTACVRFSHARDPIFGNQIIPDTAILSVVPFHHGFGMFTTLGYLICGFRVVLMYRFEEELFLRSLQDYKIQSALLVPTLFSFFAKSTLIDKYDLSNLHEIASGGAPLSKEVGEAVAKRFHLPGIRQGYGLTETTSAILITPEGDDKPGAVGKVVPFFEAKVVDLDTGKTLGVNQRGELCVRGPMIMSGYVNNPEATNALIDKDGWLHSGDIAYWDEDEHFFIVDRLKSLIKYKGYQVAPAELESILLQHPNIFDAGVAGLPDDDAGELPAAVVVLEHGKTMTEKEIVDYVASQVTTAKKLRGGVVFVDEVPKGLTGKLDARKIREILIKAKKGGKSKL
Thyrotropin receptor (Homo sapiens), sequence (P16473 whole entry, looked up): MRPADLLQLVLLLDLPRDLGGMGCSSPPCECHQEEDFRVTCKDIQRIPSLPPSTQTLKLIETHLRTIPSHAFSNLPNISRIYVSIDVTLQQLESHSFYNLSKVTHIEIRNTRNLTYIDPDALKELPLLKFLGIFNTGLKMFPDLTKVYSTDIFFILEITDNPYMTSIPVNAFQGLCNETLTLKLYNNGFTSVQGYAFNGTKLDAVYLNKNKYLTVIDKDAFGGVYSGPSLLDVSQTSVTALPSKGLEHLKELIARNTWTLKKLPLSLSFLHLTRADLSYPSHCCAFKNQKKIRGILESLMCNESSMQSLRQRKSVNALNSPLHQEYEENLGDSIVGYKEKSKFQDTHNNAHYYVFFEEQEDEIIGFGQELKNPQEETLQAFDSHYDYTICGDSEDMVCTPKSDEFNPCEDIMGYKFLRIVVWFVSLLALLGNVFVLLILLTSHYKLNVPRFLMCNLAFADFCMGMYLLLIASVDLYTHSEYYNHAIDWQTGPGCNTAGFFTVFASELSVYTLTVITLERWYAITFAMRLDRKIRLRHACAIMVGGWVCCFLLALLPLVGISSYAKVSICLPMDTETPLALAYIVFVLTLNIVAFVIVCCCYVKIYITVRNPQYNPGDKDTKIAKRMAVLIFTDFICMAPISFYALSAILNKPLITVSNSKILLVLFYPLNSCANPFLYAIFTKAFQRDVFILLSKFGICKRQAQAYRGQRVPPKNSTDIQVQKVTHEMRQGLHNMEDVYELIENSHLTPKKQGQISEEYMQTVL
Nuclear receptor subfamily 1 group I member 3 (Homo sapiens), sequence (Q14994 whole entry, looked up): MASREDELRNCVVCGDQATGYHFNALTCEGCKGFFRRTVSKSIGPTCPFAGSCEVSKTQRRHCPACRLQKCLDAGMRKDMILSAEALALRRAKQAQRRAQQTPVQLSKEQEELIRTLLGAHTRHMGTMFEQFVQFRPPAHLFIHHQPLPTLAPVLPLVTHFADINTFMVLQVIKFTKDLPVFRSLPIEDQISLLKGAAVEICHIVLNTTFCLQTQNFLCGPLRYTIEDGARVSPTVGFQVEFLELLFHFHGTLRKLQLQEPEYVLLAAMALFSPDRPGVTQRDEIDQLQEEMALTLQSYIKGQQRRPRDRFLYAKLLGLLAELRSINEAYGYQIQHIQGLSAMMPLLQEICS

Consider `O=S(=O)(O)c1ccc(N=Nc2c(O)ccc3ccccc23)cc1`, for which the Potency was 35.6 µM (active) in [1], 30.6 µM (active) in [2], 48.6 µM (active) in assay [5] and 12.3 µM (active) in [6]. Further, the Potency result in [3], in assay [4], in [7], in assay [8] and in [9] was “inactive” throughout.

As for `Nc1ccc(C(=O)O)c(O)c1`, the Potency entry in assay [1], in assay [2], in assay [4], in assay [5], in assay [10] and in assay [11] was “inactive” each time. The Potency result in [12], in assay [6], in [13], in assay [15], in assay [8] and in [16] was “inactive” in each case. In assay [14] (at 42.5 µM (top of the series)), the activity change, positive = activation was -27.4%.

On to `Cc1cc(C(C)(C)C)cc(C)c1CC1=NCCN1`, for which the Potency result in assay [1], in assay [2], in assay [3], in [4], in assay [5] and in assay [10] was “inactive” in each case. The Potency result in assay [11], in [12], in [6], in assay [13], in [17] and in assay [18] was “inactive” each time. Also, the Potency entry in assay [19], in [15], in [8], in assay [16] and in assay [9] was “inactive” each time. Moreover, the activity change, positive = activation in assay [14] (at 42.5 µM (top of the series)) is -3.5%.

Consider `O=C1OC2(c3ccc(O)cc3Oc3cc(O)ccc32)c2ccc(N=C=S)cc21`, for which the Potency entry in [1], in assay [2], in [5], in assay [11], in assay [12] and in assay [6] was “inactive” throughout. Also, the Potency entry in assay [17], in [18] and in [16] was “inactive” throughout. Moreover, in assay [14] (at 92.4 µM (top of the series)), the activity change, positive = activation was 3.25%. Further, the Potency in [8] was 22.3 µM (active); in [9], 12.5 µM (active).

Turning to `Cc1cc(-n2nc3ccc(Cl)cc3n2)c(O)c(C(C)(C)C)c1`, the Potency result in assay [1], in [3], in [4], in assay [5], in assay [10] and in assay [11] was “inactive” each time. Further, the Potency entry in assay [12], in assay [6], in [13], in assay [17], in [19] and in [15] was “inactive” each time. Further, the Potency result in assay [8], in assay [16] and in assay [9] was “inactive” throughout. Further, the activity change, positive = activation in assay [14] (at 42.5 µM (top of the series)) was 2.34%.

Turning to `O=C(O)c1cc(-c2ccc(F)cc2F)ccc1O`, the results for the Potency in [1] and in assay [10] were 34.7 µM (active) and 9.44 µM (active), respectively. Further, the Potency result in [3], in assay [5], in assay [11], in assay [6], in [13] and in assay [7] was “inactive” each time. Moreover, the Potency entry in [18], in assay [19], in assay [15], in assay [8], in [16] and in [9] was “inactive” throughout. Further, in assay [14] (at 42.5 µM (top of the series)), the activity change, positive = activation is -14.2%.

As for `CCC(C)n1ncn(-c2ccc(N3CCN(c4ccc(OC[C@H]5CO[C@](Cn6cncn6)(c6ccc(Cl)cc6Cl)O5)cc4)CC3)cc2)c1=O` (stereo not given in full), the Potency entry in assay [1], in [2], in assay [3], in assay [4], in assay [5] and in assay [12] was “inactive” in each case. For the same compound, the Potency entry in [13] and in assay [8] was “inactive” in each case.

Consider `FC(F)(F)c1cccc(Cl)c1`, for which the Potency entry in assay [1], in [3], in [4], in [5], in assay [12] and in [6] was “inactive” throughout. For the same compound, the Potency result in [13], in assay [7], in assay [17], in [19], in [15] and in assay [8] was “inactive” in each case. Further, the Potency entry in assay [16] and in assay [9] was “inactive” in each case.
